# Reference: PMC7862700, “An all-to-all approach to the identification of sequence-specific readers for epigenetic DNA modifications on cytosine”
# Experiments:
# Assay in all cases: DAPPL (digital affinity profiling via proximity ligation, sequencing); 10 mM Tris-HCl pH 7.5, 50 mM NaCl, 1 mM DTT, 4% glycerol, room temperature, 30 min; GST-TFs on glutathione beads, 16-mer random dsDNA library, 0.1% formaldehyde crosslink after washing; high values mean tight binding
# [1] = target: T1, FLI1 (Homo sapiens, UniProt Q01543 1-452); details: protein: recombinant; tags: N-terminal GST; dsDNA, one strand shown
# T1 sequence: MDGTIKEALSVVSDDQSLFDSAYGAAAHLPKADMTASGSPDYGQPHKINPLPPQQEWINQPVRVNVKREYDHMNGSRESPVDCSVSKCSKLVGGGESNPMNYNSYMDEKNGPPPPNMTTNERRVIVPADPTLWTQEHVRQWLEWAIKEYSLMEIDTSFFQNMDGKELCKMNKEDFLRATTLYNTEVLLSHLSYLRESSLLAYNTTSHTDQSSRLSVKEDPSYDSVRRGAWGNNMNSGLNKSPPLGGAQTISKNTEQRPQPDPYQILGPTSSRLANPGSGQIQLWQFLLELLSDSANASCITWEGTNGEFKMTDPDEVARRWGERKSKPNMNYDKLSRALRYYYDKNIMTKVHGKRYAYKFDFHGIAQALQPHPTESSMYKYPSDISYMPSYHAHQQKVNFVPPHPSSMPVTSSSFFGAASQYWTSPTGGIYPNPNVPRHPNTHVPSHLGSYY
# Method in brief: (§1)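 Human transcription factors carrying a GST fusion were produced in yeast, bound to glutathione beads, tagged with DNA barcodes and pooled together with a tag-only sample. Each pool was held with 200 nmole of a random double-stranded 16-mer DNA library in Tris/NaCl/DTT/glycerol buffer for 30 min at room temperature, then washed, crosslinked in 0.1% formaldehyde, proximity-ligated with BsaI/T4 ligase (1 h, 37 °C), PCR-amplified and sequenced on an Illumina NextSeq500. Binding signal is the read frequency of each hexamer for a given factor divided by its frequency in the tag-only sample.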
# [2] = target: T2, ELK1 (Homo sapiens, UniProt P19419 1-428); details: protein: recombinant; tags: N-terminal GST; dsDNA, one strand shown
# T2 sequence: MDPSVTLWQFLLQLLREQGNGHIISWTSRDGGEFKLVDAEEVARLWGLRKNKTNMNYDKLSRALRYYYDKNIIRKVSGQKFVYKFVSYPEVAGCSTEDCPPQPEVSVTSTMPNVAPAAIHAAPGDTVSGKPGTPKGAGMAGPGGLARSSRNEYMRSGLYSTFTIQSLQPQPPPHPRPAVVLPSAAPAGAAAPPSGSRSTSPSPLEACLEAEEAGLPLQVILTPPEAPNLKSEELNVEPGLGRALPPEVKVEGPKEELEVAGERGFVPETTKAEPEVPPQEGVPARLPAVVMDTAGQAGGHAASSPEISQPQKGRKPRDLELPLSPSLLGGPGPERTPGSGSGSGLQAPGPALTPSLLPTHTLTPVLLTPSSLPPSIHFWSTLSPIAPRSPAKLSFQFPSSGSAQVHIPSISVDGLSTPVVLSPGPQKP
# Method in brief: as §1
# [3] = target: T3, GABPA (Homo sapiens, UniProt Q06546 1-454); details: protein: recombinant; tags: N-terminal GST; dsDNA, one strand shown
# T3 sequence: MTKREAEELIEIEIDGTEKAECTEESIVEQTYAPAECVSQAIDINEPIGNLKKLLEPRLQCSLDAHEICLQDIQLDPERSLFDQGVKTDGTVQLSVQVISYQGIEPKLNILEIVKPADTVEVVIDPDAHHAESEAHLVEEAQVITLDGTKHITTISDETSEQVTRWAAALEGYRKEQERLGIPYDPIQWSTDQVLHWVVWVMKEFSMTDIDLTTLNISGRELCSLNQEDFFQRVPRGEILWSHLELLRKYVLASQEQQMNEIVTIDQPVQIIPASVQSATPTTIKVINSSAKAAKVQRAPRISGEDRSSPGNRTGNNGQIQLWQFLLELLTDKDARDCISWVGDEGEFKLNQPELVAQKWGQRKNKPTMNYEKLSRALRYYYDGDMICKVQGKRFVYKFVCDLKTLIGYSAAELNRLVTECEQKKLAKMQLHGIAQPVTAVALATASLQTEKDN
# Method in brief: as §1
# [4] = target: T4, ERG (Homo sapiens, UniProt P11308 1-479); details: protein: recombinant; tags: N-terminal GST; dsDNA, one strand shown
# T4 sequence: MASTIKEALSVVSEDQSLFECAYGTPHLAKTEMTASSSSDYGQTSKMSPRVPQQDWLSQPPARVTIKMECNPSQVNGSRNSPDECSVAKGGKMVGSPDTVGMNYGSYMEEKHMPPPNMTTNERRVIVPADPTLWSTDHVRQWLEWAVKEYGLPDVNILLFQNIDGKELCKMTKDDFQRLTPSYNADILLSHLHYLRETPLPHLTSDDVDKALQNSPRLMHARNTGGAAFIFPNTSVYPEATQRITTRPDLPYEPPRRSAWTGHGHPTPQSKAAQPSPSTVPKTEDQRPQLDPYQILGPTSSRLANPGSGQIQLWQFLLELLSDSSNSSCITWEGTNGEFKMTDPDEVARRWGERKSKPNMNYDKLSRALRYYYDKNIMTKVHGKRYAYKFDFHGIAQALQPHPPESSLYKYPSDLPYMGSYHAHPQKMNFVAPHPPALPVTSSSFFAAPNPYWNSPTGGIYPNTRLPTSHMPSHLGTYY
# Method in brief: as §1
# [5] = target: ELF1 (Homo sapiens, UniProt P32519 1-619); details: protein: recombinant; tags: N-terminal GST; dsDNA, one strand shown
# Sequence of ELF1 (P32519 whole entry): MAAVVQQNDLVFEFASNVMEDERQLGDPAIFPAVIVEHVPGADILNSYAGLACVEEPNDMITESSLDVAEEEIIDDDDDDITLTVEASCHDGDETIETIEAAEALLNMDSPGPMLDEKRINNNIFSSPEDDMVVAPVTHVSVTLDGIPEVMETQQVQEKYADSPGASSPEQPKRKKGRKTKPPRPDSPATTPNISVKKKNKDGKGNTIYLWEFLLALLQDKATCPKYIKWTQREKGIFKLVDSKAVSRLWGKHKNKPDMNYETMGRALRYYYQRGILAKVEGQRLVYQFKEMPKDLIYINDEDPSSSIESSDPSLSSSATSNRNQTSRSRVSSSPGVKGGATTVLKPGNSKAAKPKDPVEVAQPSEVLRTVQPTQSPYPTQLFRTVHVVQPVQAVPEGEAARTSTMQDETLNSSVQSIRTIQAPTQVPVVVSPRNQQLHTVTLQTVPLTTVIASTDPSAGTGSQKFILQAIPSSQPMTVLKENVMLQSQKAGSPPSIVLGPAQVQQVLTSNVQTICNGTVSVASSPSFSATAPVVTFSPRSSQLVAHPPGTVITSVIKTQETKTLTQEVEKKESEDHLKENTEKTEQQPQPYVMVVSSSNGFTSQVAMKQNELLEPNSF
# Method in brief: as §1
# [6] = target: T5, EHF (Homo sapiens, UniProt Q9NZC4 1-300); details: protein: recombinant; tags: N-terminal GST; dsDNA, one strand shown
# T5 sequence: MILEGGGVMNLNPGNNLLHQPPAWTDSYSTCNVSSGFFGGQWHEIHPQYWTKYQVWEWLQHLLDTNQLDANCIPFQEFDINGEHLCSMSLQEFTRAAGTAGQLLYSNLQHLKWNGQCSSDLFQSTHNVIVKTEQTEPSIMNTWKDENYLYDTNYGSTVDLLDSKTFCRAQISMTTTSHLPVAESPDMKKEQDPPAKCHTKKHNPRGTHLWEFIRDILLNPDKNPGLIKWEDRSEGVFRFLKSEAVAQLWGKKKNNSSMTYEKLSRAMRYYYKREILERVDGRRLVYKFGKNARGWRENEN
# Method in brief: as §1
# [7] = target: SPI1 (Homo sapiens, UniProt P17947 1-270); details: protein: recombinant; tags: N-terminal GST; dsDNA, one strand shown
# Method in brief: as §1
# [8] = target: SPIB (Homo sapiens, UniProt Q01892 1-262); details: protein: recombinant; tags: N-terminal GST; dsDNA, one strand shown
# Sequence of SPIB (Q01892 whole entry): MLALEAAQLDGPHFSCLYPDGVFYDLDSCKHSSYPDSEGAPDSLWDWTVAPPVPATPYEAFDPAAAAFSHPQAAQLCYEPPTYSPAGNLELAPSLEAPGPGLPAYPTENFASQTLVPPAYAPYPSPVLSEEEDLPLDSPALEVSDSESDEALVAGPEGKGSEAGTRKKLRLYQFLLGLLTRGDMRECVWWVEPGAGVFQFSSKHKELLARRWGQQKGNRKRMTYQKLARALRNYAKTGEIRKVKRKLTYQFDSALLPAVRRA
# Method in brief: as §1
# [9] = target: T6, ELK3 (Homo sapiens, UniProt P41970 1-407); details: protein: recombinant; tags: N-terminal GST; dsDNA, one strand shown
# T6 sequence: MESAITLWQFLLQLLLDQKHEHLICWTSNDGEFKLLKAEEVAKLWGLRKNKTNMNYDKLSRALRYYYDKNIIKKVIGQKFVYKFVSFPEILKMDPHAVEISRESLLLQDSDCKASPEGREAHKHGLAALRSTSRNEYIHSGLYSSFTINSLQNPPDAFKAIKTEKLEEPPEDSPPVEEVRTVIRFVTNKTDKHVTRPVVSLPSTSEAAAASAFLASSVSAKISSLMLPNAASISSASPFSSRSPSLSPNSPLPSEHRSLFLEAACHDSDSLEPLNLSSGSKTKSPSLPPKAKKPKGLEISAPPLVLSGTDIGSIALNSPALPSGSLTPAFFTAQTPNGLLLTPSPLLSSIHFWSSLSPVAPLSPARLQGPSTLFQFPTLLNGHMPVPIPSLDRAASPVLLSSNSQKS
# Method in brief: as §1
# [10] = target: T7, FEV (Homo sapiens, UniProt Q99581 1-238); details: protein: recombinant; tags: N-terminal GST; dsDNA, one strand shown
# T7 sequence: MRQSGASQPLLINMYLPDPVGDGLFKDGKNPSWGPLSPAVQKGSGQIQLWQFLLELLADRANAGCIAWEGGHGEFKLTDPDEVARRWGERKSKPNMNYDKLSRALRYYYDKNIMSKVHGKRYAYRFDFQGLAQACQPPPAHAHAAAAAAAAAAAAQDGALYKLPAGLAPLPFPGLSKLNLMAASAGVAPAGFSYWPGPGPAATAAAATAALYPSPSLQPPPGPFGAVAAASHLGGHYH
# Method in brief: as §1
# [11] = target: ETV5 (Homo sapiens, UniProt P41161 1-510); details: protein: recombinant; tags: N-terminal GST; dsDNA, one strand shown
# Sequence of ETV5 (P41161 whole entry): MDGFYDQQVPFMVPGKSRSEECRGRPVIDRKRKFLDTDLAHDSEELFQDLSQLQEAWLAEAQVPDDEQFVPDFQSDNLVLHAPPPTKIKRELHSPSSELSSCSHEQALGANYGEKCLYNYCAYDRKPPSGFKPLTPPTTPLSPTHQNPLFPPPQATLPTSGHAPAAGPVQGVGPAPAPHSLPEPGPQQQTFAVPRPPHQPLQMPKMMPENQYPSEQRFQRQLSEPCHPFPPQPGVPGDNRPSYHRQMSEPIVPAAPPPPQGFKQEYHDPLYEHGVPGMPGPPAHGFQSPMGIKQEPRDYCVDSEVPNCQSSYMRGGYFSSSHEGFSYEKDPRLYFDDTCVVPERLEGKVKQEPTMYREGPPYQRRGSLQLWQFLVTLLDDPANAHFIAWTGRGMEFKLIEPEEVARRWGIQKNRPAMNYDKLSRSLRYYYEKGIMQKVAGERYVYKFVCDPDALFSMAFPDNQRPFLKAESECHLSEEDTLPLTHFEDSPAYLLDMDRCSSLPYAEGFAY
# Method in brief: as §1
# [12] = target: HSF1 (Homo sapiens, UniProt Q00613 1-529); details: protein: recombinant; tags: N-terminal GST; chain copies: 3; dsDNA, one strand shown
# Sequence of HSF1 (Q00613 whole entry): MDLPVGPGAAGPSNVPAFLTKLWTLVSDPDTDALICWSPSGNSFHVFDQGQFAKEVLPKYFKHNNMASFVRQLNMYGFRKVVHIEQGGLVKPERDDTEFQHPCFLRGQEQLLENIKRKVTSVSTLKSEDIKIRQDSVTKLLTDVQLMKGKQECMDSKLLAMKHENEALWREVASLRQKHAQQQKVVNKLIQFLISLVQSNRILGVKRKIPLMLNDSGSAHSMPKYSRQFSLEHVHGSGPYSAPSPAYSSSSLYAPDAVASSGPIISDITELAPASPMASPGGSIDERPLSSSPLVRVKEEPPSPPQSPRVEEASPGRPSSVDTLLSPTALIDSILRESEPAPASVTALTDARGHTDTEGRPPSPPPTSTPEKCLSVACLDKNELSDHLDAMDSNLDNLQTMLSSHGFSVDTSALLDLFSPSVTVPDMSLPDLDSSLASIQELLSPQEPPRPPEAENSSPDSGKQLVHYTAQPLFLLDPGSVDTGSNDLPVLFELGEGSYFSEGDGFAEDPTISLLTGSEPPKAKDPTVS
# Method in brief: as §1
# [13] = target: T8, SPIC (Homo sapiens, UniProt Q8N5J4 1-248); details: protein: recombinant; tags: N-terminal GST; dsDNA, one strand shown
# T8 sequence: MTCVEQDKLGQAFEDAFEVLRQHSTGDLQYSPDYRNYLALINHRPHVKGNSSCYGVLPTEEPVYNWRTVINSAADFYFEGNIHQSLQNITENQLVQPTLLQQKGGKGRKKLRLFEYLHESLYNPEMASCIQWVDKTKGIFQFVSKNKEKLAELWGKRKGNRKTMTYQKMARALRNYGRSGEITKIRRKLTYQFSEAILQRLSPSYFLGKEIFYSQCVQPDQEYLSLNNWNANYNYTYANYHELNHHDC
# Method in brief: as §1
# [14] = target: ELF4 (Homo sapiens, UniProt Q99607 1-663); details: protein: recombinant; tags: N-terminal GST; dsDNA, one strand shown
# Sequence of ELF4 (Q99607 whole entry): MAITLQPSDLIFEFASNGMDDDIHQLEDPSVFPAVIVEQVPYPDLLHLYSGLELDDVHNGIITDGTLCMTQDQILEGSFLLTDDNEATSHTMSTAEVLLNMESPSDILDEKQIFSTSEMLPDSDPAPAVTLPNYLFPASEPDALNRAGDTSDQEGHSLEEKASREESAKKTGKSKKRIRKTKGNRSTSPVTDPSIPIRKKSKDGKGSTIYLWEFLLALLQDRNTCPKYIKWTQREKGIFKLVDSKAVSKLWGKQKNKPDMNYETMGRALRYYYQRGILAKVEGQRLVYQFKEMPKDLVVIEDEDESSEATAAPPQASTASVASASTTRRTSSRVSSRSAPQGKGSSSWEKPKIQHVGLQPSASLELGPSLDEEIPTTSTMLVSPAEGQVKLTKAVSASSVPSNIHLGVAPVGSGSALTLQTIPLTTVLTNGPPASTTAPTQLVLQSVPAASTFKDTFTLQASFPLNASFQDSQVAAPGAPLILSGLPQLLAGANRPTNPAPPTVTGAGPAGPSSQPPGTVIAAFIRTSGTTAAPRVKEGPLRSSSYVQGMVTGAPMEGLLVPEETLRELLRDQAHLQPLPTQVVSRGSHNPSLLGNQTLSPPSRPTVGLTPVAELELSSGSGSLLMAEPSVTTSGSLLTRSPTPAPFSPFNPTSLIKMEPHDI
# Method in brief: as §1
# [15] = target: T9, ELK4 (Homo sapiens, UniProt P28324-2 1-405); details: protein: recombinant; tags: N-terminal GST; dsDNA, one strand shown
# T9 sequence: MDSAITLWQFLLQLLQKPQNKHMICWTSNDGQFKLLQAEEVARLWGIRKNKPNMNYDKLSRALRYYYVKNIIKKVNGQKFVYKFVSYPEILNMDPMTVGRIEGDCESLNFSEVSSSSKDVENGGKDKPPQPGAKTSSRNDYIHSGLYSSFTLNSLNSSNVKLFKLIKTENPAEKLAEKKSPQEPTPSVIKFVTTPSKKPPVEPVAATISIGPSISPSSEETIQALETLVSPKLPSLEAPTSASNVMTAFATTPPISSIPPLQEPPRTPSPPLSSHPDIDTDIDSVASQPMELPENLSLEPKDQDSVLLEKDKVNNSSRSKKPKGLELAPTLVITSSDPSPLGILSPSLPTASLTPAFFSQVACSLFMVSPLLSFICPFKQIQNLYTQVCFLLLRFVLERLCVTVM
# Method in brief: as §1
# [16] = target: T10, ETV2 (Homo sapiens, UniProt O00321 1-342); details: protein: recombinant; tags: N-terminal GST; dsDNA, one strand shown
# T10 sequence: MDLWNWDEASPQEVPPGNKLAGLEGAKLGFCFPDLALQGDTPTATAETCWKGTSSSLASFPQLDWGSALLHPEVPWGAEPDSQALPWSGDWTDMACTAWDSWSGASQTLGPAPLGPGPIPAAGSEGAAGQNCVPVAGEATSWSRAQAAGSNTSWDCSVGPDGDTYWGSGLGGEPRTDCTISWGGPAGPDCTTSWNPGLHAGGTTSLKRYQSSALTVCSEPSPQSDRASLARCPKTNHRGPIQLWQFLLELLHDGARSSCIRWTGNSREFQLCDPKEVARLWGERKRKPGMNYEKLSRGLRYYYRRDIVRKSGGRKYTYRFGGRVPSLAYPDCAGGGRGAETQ
# Method in brief: as §1
# [17] = target: T11, ELF3 (Homo sapiens, UniProt P78545 1-371); details: protein: recombinant; tags: N-terminal GST; dsDNA, one strand shown
# T11 sequence: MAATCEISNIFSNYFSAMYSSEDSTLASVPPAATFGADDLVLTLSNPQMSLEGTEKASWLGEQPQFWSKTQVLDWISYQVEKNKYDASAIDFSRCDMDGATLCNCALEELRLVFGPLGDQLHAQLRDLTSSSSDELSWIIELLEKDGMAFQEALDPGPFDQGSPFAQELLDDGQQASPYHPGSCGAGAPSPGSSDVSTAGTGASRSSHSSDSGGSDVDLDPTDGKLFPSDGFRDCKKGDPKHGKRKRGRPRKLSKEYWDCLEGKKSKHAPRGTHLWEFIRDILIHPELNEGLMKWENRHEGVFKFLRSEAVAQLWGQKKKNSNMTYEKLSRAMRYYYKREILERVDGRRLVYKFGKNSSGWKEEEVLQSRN
# Method in brief: as §1
# [18] = target: CRX (Homo sapiens, UniProt O43186 1-299); details: protein: recombinant; tags: N-terminal GST; dsDNA, one strand shown
# Sequence of CRX (O43186 whole entry): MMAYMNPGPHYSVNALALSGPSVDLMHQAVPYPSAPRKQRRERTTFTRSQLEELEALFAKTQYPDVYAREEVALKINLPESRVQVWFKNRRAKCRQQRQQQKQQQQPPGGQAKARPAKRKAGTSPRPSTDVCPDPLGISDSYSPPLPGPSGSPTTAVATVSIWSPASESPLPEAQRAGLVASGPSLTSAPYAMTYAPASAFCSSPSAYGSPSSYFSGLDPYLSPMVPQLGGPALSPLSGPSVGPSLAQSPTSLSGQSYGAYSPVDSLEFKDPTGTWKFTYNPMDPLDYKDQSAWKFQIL
# Method in brief: as §1
# [19] = target: ETV1 (Homo sapiens, UniProt P50549 1-477); details: protein: recombinant; tags: N-terminal GST; dsDNA, one strand shown
# Sequence of ETV1 (P50549 whole entry): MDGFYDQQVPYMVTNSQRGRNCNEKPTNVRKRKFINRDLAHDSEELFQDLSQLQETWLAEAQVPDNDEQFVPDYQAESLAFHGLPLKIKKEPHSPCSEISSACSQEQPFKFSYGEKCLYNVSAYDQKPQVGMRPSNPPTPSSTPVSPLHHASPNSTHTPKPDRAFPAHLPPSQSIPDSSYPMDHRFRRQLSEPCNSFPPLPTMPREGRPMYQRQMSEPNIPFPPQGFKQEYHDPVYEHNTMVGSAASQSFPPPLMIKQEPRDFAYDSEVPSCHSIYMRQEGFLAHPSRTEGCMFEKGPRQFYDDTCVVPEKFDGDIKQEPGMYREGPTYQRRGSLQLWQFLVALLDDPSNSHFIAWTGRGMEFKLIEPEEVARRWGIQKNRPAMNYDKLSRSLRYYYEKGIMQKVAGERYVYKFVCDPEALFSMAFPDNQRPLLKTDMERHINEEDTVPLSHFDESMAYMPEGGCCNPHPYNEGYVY
# Method in brief: as §1
sequence,measurement,setting,value
ATAGAA,binding signal,[1],"1.02 fold enrichment (6-mer frequency, TF over GST control)"
same,binding signal,[2],"1.04 fold enrichment (6-mer frequency, TF over GST control)"
same,binding signal,[3],"1.04 fold enrichment (6-mer frequency, TF over GST control)"
same,binding signal,[4],"1.06 fold enrichment (6-mer frequency, TF over GST control)"
same,binding signal,[5],"1.05 fold enrichment (6-mer frequency, TF over GST control)"
same,binding signal,[6],"1.07 fold enrichment (6-mer frequency, TF over GST control)"
same,binding signal,[7],"1.16 fold enrichment (6-mer frequency, TF over GST control)"
same,binding signal,[8],"1.08 fold enrichment (6-mer frequency, TF over GST control)"
same,binding signal,[9],"1.13 fold enrichment (6-mer frequency, TF over GST control)"
same,binding signal,[10],"1.04 fold enrichment (6-mer frequency, TF over GST control)"
same,binding signal,[11],"1.05 fold enrichment (6-mer frequency, TF over GST control)"
same,binding signal,[12],"1.93 fold enrichment (6-mer frequency, TF over GST control)"
same,binding signal,[13],"1.03 fold enrichment (6-mer frequency, TF over GST control)"
same,binding signal,[14],"1.1 fold enrichment (6-mer frequency, TF over GST control)"
same,binding signal,[15],"1.02 fold enrichment (6-mer frequency, TF over GST control)"
same,binding signal,[16],"1.01 fold enrichment (6-mer frequency, TF over GST control)"
same,binding signal,[17],"1 fold enrichment (6-mer frequency, TF over GST control)"
same,binding signal,[18],"1.28 fold enrichment (6-mer frequency, TF over GST control)"
same,binding signal,[19],"1.12 fold enrichment (6-mer frequency, TF over GST control)"
